From PubChem BioAssay
Values joined by “and” are separate entries in the source; they are usually repeats but may differ in a detail not shown here. Identical values can stand only once. Records with an inconclusive call do not appear. Active and inactive are the calls of the source. Unless noted, cut-off not given; nearly all actives show AC50 up to about 26 µM.

Legend:
[1] = viability loss in pontine glioma line – cell-based, SU-DIPG-XXV, MIPE5.0, CellTiter-Glo, qHTS, dose response (AID 1347065); conditions: CellTiter-Glo ATP luminescence;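 further: cells exposed to compound for 48 hours before ATP readout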
[2] = SU-DIPG-VI glioma cell viability, MIPE4.0 library, CellTiter-Glo luminescence, qHTS (AID 1347066; cut-off not given, nearly all actives have AC50 up to about 30 µM;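 further: cells exposed to compound for 48 hours before readout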); conditions: CellTiter-Glo ATP luminescence
[3] = JHH-DIPG-1 glioma cell viability, MIPE5.0 library, CellTiter-Glo luminescence, qHTS (AID 1347067); conditions: JHH-DIPG-1 glioma viability, CellTiter-Glo ATP luminescence;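 further: cells exposed to compound for 48 hours before readout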
[4] = SU-DIPG-XXV glioma cell viability, MIPE5.0 library, qHTS (AID 1347068; cut-off not given, nearly all actives have IC50 up to about 30 µM)
[5] = survival rescue of mitochondrial mutant cells in low glucose, primary screen, MELAS cybrids, Rieske KO mouse fibroblasts, CellTiter-Glo (AID 1508586;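 active means mean z-score across replicates of 1.96 or higher in either the MELAS or the Rieske mutant cell line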;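 further: z relative to plate mean and SD of compound and empty wells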)
[6] = biological target: NAD(+) hydrolase SARM1 (Homo sapiens) (UniProt Q6SZW1); experiment: SARM1 TIR NADase inhibitors, cell lysate, NAD-Glo luminescence (AID 1508614;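 active means compound whose remaining NAD level is above about 45 nM, limit read from the data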); conditions: SAM-TIR HEK293T lysate NADase, at 1 µM, stronger effect = higher value
Chain of NAD(+) hydrolase SARM1 (Homo sapiens) (Q6SZW1 whole entry, looked up, the tested form may be a part): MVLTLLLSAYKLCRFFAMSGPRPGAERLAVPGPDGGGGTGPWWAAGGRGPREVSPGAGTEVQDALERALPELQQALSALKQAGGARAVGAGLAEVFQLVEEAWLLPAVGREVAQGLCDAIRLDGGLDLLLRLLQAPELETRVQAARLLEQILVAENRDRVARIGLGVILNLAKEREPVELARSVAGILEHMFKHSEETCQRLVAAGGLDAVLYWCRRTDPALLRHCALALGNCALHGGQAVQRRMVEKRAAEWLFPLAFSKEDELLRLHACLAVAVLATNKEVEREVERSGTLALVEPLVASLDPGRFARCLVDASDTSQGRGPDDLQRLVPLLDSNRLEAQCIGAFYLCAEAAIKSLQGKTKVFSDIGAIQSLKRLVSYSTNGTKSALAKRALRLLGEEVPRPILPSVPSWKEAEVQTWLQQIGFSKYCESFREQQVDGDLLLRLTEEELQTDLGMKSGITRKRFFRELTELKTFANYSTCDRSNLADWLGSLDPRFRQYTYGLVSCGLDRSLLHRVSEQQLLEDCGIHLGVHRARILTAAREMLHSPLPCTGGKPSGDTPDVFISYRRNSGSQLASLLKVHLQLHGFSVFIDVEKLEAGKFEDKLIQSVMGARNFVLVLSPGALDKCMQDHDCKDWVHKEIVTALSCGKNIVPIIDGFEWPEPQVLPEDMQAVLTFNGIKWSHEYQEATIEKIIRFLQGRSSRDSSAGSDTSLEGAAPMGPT

[7] = biological target: Mitogen-activated protein kinase 7 (Homo sapiens) (UniProt Q13164); experiment: ERK5 transactivation activators in reporter cells, primary screen, cell-based, HTS (AID 1508626;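 active means luciferase signal above three times the same-plate solvent-only control wells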;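 further: luciferase driven by Gal4-ERK5 fusion binding five Gal4 sites before minimal TATA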); conditions: HeLa Gal4-ERK5 transactivation, 18 h, at 5 µM, stronger effect = higher value
Chain of Mitogen-activated protein kinase 7 (Homo sapiens) (Q13164 whole entry, looked up, the tested form may be a part): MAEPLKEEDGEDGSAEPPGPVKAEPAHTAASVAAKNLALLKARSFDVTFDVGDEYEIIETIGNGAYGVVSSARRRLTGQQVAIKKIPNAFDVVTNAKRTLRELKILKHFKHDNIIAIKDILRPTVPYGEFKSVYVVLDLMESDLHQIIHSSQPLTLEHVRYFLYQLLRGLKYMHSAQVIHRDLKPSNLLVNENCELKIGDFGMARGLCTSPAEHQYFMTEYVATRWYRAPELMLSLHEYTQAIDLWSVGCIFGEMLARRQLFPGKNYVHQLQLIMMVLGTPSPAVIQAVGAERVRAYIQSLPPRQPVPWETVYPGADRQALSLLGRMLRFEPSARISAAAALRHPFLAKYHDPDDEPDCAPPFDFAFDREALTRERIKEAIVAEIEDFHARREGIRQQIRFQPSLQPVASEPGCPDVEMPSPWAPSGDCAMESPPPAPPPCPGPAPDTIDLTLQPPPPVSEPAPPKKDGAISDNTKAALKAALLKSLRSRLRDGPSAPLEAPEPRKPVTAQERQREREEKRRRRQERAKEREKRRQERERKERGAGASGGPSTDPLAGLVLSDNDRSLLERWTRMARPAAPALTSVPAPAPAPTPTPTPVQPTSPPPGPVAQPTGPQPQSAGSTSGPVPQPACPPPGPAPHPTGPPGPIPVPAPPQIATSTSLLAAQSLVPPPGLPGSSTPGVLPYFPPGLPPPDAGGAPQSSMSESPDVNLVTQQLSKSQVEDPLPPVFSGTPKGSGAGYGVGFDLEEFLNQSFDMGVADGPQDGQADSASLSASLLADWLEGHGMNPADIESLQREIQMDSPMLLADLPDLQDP

[8] = viability rescue of complex I mutant cybrids, primary screen, cell-based, galactose medium, ATP luminescence (AID 1645843;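 active means z-score of at least 1.8 in each of two replicates, scored against plate mean and spread of sample wells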;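 further: positive z means more ATP and so rescue of galactose-driven cybrid death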); conditions: complex I mutant cybrid cells, 72 h, stronger effect = higher value
[9] = phospholipid biosynthesis inhibitors in animal cells, primary screen, cell-based, LOPAC library, screen 4 (AID 1347384; call rule not given here); conditions: phospholipid biosynthesis inhibition screen, at 10 µM
[10] = LFS_MB_P medulloblastoma growth inhibition, cell-based, chromothripsis tumors, cisplatin or BGB combos (AID 1671449; in the data active means inhibition above about 80%;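 further: cells exposed for 96 hours; 0% = vehicle DMSO and 100% = killing by high DMSO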); conditions: LFS_MB_P medulloblastoma cells
[11] = HDN33 neuroblastoma growth inhibition, cell-based, chromothripsis tumors, cisplatin or BGB combos (AID 1671450; in the data active means inhibition above about 80%;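 further: cells exposed to compound for four days; 0% = vehicle DMSO and 100% = cell killing by high DMSO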); conditions: HDN33 neuroblastoma cells, stronger effect = higher value
[12] = ICB984 medulloblastoma cell growth inhibition, synergistic combos for chromothripsis tumors, cisplatin or BGB combos (AID 1671451; call rule not given here;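 further: cells exposed for 96 hours before readout; 0% = vehicle DMSO and 100% = killing by high DMSO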); conditions: ICB984 medulloblastoma cells, drug combinations, stronger effect = higher value
[13] = LFS_MB_1R medulloblastoma cell growth inhibition, synergistic combos for chromothripsis tumors, cisplatin or BGB combos (AID 1671452; in the data active means inhibition above about 80%;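 further: cells exposed for 96 hours before readout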); conditions: LFS_MB_1R medulloblastoma cells, stronger effect = higher value
[14] = HTB85 osteosarcoma cell growth inhibition, synergistic combos for chromothripsis tumors, BGB or cisplatin IC20 combos (AID 1671453; in the data active means inhibition above about 80%;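 further: cells exposed for 96 hours before readout; 0% = vehicle DMSO and 100% = high DMSO killing control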); conditions: HTB85 osteosarcoma cells, drug combinations, stronger effect = higher value
[15] = CRL2098 osteosarcoma cell growth inhibition, synergistic combos for chromothripsis tumors, BGB or cisplatin IC20 combos (AID 1671454; in the data active means inhibition above about 80%;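 further: cells exposed for 96 h before readout; 0% = vehicle DMSO and 100% = killing by high DMSO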); conditions: CRL2098 osteosarcoma cells, drug combinations, stronger effect = higher value
[16] = HD-MB03 medulloblastoma cell growth inhibition, synergistic combos for chromothripsis tumors, BGB or cisplatin IC20 combos (AID 1671455; in the data active means inhibition above about 83%;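 further: 0% = vehicle DMSO and 100% = high DMSO as cytotoxic control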); conditions: HD-MB03 medulloblastoma cells, stronger effect = higher value
[17] = MELAS cybrid survival, CellTiter-Glo 48 h, stronger effect = higher value
[18] = Rieske KO mouse fibroblast survival, CellTiter-Glo 72 h
[19] = measured here: combination with BGB IC40, at 0.05 µM

In the case of `CCCc1nc(C)c2c(=O)[nH]c(-c3cc(S(=O)(=O)N4CCN(CC)CC4)ccc3OCC)nn12`, the outcome [1] is reported as “inactive”, the AC50 [2] is reported as 8.33 µM (active) and the outcome [3] is reported as “inactive”. The outcome [4] was “inactive”, the z-score [5, 17] was -0.282 (inactive) and 1.61 (inactive) and 1.47 (inactive) and the z-score [5, 18] was -1.38 and 1.33 and 1.06. The remaining NAD [6] was 18 nM (inactive), the luciferase signal [7] was 60 AU (inactive) and the z-score [8] was 0.68 (inactive) and 0.485 (inactive).
With `CN1CCC(=C2c3ccccc3CC(=O)c3sccc32)CC1` the outcome [1] was “inactive”, the outcome [2] was “inactive” and the outcome [3] was “inactive”. The outcome [4] was “inactive”, the outcome [9] was “inactive” and the z-score [5, 17] was -0.303 (inactive) and -0.251 (inactive) and -0.573 (inactive). The z-score [5, 18] was -0.862 and -0.369 and 0.333, the remaining NAD [6] was 10 nM (inactive) and the luciferase signal [7] was 76 AU (inactive).
For `N[C@@H](Cc1ccc(O)c(O)c1)C(=O)O`, the outcome [1] was “inactive”, the outcome [2] was “inactive” and the outcome [3] was “inactive”. For the same compound, the outcome [4] was “inactive”, the outcome [9] was “inactive” and the z-score [5, 17] was -0.394 (inactive) and -0.26 (inactive). The z-score [5, 18] was 0.117 and -1.12, the remaining NAD [6] was 10 nM (inactive) and the luciferase signal [7] was 72 AU (inactive). The z-score [8] was -0.965 (inactive) and -1.59 (inactive).
In the case of `Cc1ccccc1N1C(=O)c2cc(S(N)(=O)=O)c(Cl)cc2NC1C` (stereo not drawn), the outcome [1] is reported as “inactive”, the outcome [2] is reported as “inactive” and the outcome [3] is reported as “inactive”. For the same compound, the outcome [4] was “inactive”, the outcome [9] was “inactive” and the z-score [5, 17] was -0.2 (inactive) and 0.948 (inactive). For the same compound, the z-score [5, 18] was 0.325 and -0.0446, the remaining NAD [6] was 10 nM (inactive) and the luciferase signal [7] was 64 AU (inactive). For the same compound, the z-score [8] was -0.04 (inactive).
For `CC(C)NCC(O)COc1ccc(CCOCC2CC2)cc1` (stereo not drawn), the outcome [1] was “inactive”, the outcome [2] was “inactive” and the outcome [3] was “inactive”. For the same compound, the outcome [4] was “inactive”, the outcome [9] was “inactive” and the remaining NAD [6] was 10 nM (inactive).
In the case of `Nc1[nH]c(=O)ncc1F`, the outcome [1] is reported as “inactive”, the outcome [2] is reported as “inactive” and the outcome [3] is reported as “inactive”. For the same compound, the outcome [4] was “inactive”, the z-score [5, 17] was -0.163 (inactive) and 0.671 (inactive) and the z-score [5, 18] was 0.841 and -0.221. The remaining NAD [6] was 10 nM (inactive), the z-score [8] was 0.61 (inactive) and the inhibition ([10]; at 0.5 µM, stronger effect = higher value) was 35.6% (inactive). For the same compound, the inhibition ([10]; measured here: combination with BGB IC20, at 0.005 µM) was -27.5%, the inhibition ([10]; measured here: combination with BGB IC40, at 0.005 µM) was -28.3% and the inhibition [10, 19] was -22%. For the same compound, the inhibition ([10]; measured here: combination with cisplatin, at 0.5 µM, stronger effect = higher value) was 56.8%, the inhibition ([10]; measured here: combination with cisplatin, at 5 µM, stronger effect = higher value) was -29.9% and the inhibition ([11]; BGB combo, at 5 µM) was -19.9%. The inhibition ([11]; at 0.5 µM) was -18.6% (inactive), the inhibition ([11]; cisplatin combo, at 5 µM) was -41.9% and the inhibition ([11]; measured here: with BGB IC20 combination, at 0.5 µM) was -4.48%. It also gave an inhibition ([11]; measured here: with cisplatin IC20 combination, at 0.5 µM) of -14.6%, an inhibition ([11]; single agent, at 5 µM) of 9.06% and an inhibition ([12]; BGB IC20 combo, at 0.005 µM) of -28.5%. The inhibition ([12]; BGB IC40 combo, at 0.005 µM) was -43.6%, the inhibition ([12]; BGB IC40 combo, at 0.05 µM) was -8.87% and the inhibition ([12]; at 0.5 µM) was -40.6% (inactive). The inhibition ([12]; cisplatin combo, at 0.05 µM) was -8.87%, the inhibition ([12]; cisplatin combo, at 0.5 µM) was -57.1% and the inhibition ([12]; cisplatin combo, at 5 µM) was -45.6%. For the same compound, the inhibition ([12]; measured here: 5 uM single agent, at 5 µM) was -3.48%, the inhibition ([13]; at 0.5 µM) was -37.2% (inactive) and the inhibition [13, 19] was -0.509%. For the same compound, the inhibition ([13]; measured here: combination with cisplatin, at 0.5 µM) was -34.6%, the inhibition ([13]; measured here: combination with cisplatin, at 5 µM) was -0.132% and the inhibition ([14]; at 0.5 µM) was -19.7% (inactive). The inhibition ([14]; measured here: with BGB IC20, at 0.5 µM) was -43%, the inhibition ([14]; measured here: with BGB IC20, at 5 µM) was -34% and the inhibition ([14]; measured here: with cisplatin IC20, at 0.5 µM) was -6.71%. The inhibition ([14]; measured here: with cisplatin IC20, at 5 µM) was -6.3%, the inhibition ([14]; single agent, at 5 µM) was -19.7% and the inhibition ([15]; at 0.5 µM) was -73.3% (inactive). The inhibition ([15]; measured here: combination with BGB at IC20, at 0.5 µM) was -56.9%, the inhibition ([15]; measured here: combination with cisplatin at IC20, at 0.5 µM) was -90.3% and the inhibition ([16]; at 0.5 µM) was 5.78% (inactive). It also gave an inhibition ([16]; measured here: combo with BGB at IC20, at 0.5 µM) of 2.74% and an inhibition ([16]; measured here: combo with cisplatin at IC20, at 0.5 µM) of 10.4%.
